# The supplement of paper PMC8728848
# Shown is part of a subset that was picked to be rich in the strongest signals.
# Key:
# Assay in all cases: glycan array binding signal (z-score within array); higher = stronger binding
# Settings in all cases: glycan notation: IUPAC condensed, linker removed
# [1] = target: Gal(b1-4)GlcNAc(b1-3)Gal(b1-4)GlcNAc(b1-2)Man(a1-3)[Gal(b1-4)GlcNAc(b1-3)Gal(b1-4)GlcNAc(b1-2)Man(a1-6)]Man(b1-4)GlcNAc(b1-4)[Fuc(a1-6)]GlcNAc
# Procedure, shortened: (§1)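 The binding signal is a Z-score computed within each array and averaged over linkers. Arrays of the same protein sequence at different concentrations or buffers were also averaged together. Data originate from 3228 arrays in the Consortium for Functional Glycomics database, kept only where the protein sequence was available.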
# [2] = target: Gal(b1-4)GlcNAc(b1-3)Gal(b1-4)GlcNAc(b1-6)[Gal(b1-3)]GalNAc
# Procedure, shortened: as §1
# GalNAc(b1-3)GlcNAc = target: GalNAc(b1-3)GlcNAc
# Procedure, shortened: as §1
# GalNAc3S(b1-4)GlcNAc3S = target: GalNAc3S(b1-4)GlcNAc3S
# Procedure, shortened: as §1
# [3] = target: GlcNAc(b1-2)Gal(b1-3)GalNAc
# Procedure, shortened: as §1
# [4] = target: GlcNAc(b1-2)Man(a1-3)[GlcNAc(b1-2)Man(a1-6)]Man(b1-4)GlcNAc(b1-4)GlcNAc
# Procedure, shortened: as §1
# [5] = target: GlcNAc(b1-2)[GlcNAc(b1-4)]Man(a1-3)[GlcNAc(b1-2)Man(a1-6)]Man(b1-4)GlcNAc(b1-4)GlcNAc
# Procedure, shortened: as §1
# [6] = target: GlcNAc(b1-3)Gal(b1-4)GlcNAc
# Procedure, shortened: as §1
# [7] = target: GlcNAc(b1-3)Gal(b1-4)GlcNAc(b1-3)Gal(b1-4)GlcNAc(b1-2)Man(a1-3)[GlcNAc(b1-3)Gal(b1-4)GlcNAc(b1-3)Gal(b1-4)GlcNAc(b1-2)Man(a1-6)]Man(b1-4)GlcNAc(b1-4)GlcNAc
# Procedure, shortened: as §1
# [8] = target: GlcNAc(b1-3)Gal(b1-4)GlcNAc(b1-6)[GlcNAc(b1-3)Gal(b1-3)]GalNAc
# Procedure, shortened: as §1
# Kdn(a2-3)Gal(b1-3)GalNAc = target: Kdn(a2-3)Gal(b1-3)GalNAc
# Procedure, shortened: as §1
# Kdn(a2-3)Gal(b1-3)GlcNAc = target: Kdn(a2-3)Gal(b1-3)GlcNAc
# Procedure, shortened: as §1
# [9] = target: Man(a1-2)Man(a1-3)[Man(a1-6)]Man(a1-6)[Man(a1-2)Man(a1-3)]Man(b1-4)GlcNAc(b1-4)GlcNAc
# Procedure, shortened: as §1
# [10] = target: Man(a1-2)Man(a1-6)[Man(a1-3)]Man(a1-6)[Man(a1-2)Man(a1-2)Man(a1-3)]Man(b1-4)GlcNAc(b1-4)GlcNAc
# Procedure, shortened: as §1
# [11] = target: Man(a1-3)[Man(a1-6)]Man(a1-6)[Man(a1-2)Man(a1-3)]Man(b1-4)GlcNAc(b1-4)GlcNAc
# Procedure, shortened: as §1
# [12] = target: Man(a1-3)[Man(a1-6)]Man(a1-6)[Man(a1-3)]Man(b1-4)GlcNAc(b1-4)GlcNAc
# Procedure, shortened: as §1
# [13] = target: Man(a1-3)[Man(a1-6)]Man(b1-4)GlcNAc(b1-4)GlcNAc
# Procedure, shortened: as §1
# [14] = target: Man(a1-3)[Man(a1-6)]Man(b1-4)GlcNAc(b1-4)[Fuc(a1-6)]GlcNAc
# Procedure, shortened: as §1
# [15] = target: Neu5Ac(a2-3)Gal(b1-3)GlcNAc(b1-2)Man
# Procedure, shortened: as §1
# [16] = target: Neu5Ac(a2-3)Gal(b1-3)GlcNAc(b1-3)GalNAc
# Procedure, shortened: as §1
# [17] = target: Neu5Ac(a2-3)Gal(b1-3)GlcNAc(b1-4)Gal(b1-4)Glc
# Procedure, shortened: as §1
# [18] = target: Neu5Ac(a2-3)Gal(b1-4)GlcNAc(b1-3)Gal
# Procedure, shortened: as §1
# [19] = target: Neu5Ac(a2-3)Gal(b1-4)[Fuc(a1-3)]GlcNAc(b1-3)Gal
# Procedure, shortened: as §1
# [20] = target: Neu5Ac(a2-3)Gal(b1-4)[Fuc(a1-3)]GlcNAc(b1-3)GalNAc
# Procedure, shortened: as §1
# [21] = target: Neu5Ac(a2-3)[GalNAc(b1-4)]Gal(b1-4)GlcNAc
# Procedure, shortened: as §1
# Neu5Ac(a2-6)Gal(b1-4)Glc = target: Neu5Ac(a2-6)Gal(b1-4)Glc
# Procedure, shortened: as §1
# [22] = target: Neu5Ac(a2-6)Gal(b1-4)GlcNAc(b1-2)Man(a1-6)[Man(a1-3)]Man(b1-4)GlcNAc(b1-4)GlcNAc
# Procedure, shortened: as §1
# [23] = target: Neu5Ac(a2-8)Neu5Ac(a2-3)Gal(b1-3)GalNAc(b1-4)[Neu5Ac(a2-3)]Gal(b1-4)Glc
# Procedure, shortened: as §1
binder,measurement,setting,value
OrysaEULS2 (Oryza sativa) (protein) MVYCRANPNYAMTARNGAVVLAPANPKDEYQHWIKDMRWSTSIKDEEGYPAFALVNKATGQAIKHSLGQSHPVRLVPYNPEVMDESVLWTESRDVGNGFRCIRMVNNIYLNFDAFHGDKYHGGVRDGTDIVLWKWCEGDNQRWKIQPYYILEQKLISEEDLNSAVDHHHHHH,glycan array binding signal (z-score),[1],0.18
same,glycan array binding signal (z-score),[2],-0.172
same,glycan array binding signal (z-score),GalNAc(b1-3)GlcNAc,-0.242
same,glycan array binding signal (z-score),GalNAc3S(b1-4)GlcNAc3S,-0.189
same,glycan array binding signal (z-score),[3],-0.206
same,glycan array binding signal (z-score),[4],3.13
same,glycan array binding signal (z-score),[5],-0.179
same,glycan array binding signal (z-score),[6],-0.186
same,glycan array binding signal (z-score),[7],0.555
same,glycan array binding signal (z-score),[8],-0.224
same,glycan array binding signal (z-score),Kdn(a2-3)Gal(b1-3)GalNAc,-0.167
same,glycan array binding signal (z-score),Kdn(a2-3)Gal(b1-3)GlcNAc,-0.204
same,glycan array binding signal (z-score),[9],1.35
same,glycan array binding signal (z-score),[10],1.51
same,glycan array binding signal (z-score),[11],4.8
same,glycan array binding signal (z-score),[12],4.45
same,glycan array binding signal (z-score),[13],12.5
same,glycan array binding signal (z-score),[14],1.44
same,glycan array binding signal (z-score),[15],-0.31
same,glycan array binding signal (z-score),[16],-0.195
same,glycan array binding signal (z-score),[17],-0.24
same,glycan array binding signal (z-score),[18],-0.196
same,glycan array binding signal (z-score),[19],-0.179
same,glycan array binding signal (z-score),[20],-0.145
same,glycan array binding signal (z-score),[21],-0.207
same,glycan array binding signal (z-score),Neu5Ac(a2-6)Gal(b1-4)Glc,-0.21
same,glycan array binding signal (z-score),[22],3.61
same,glycan array binding signal (z-score),[23],-0.153
